# Screens from PubChem.
# tim10-1 inh – growth inhibitors of tim10-1 mutant yeast, primary screen, luminescence, uHTS; S. cerevisiae tim10-1 ts strain growth, BacTiter-Glo, 24 h; AID 463190, 2010; hit rate 2.2% among 330,000; inhibition, % at 20 µM;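 active = inhibition of at least 40%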;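 also: mutant grown at 25 °C; 0% = DMSO wells with yeast and 100% = wells holding no yeast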
# Mdm2-MdmX inh – inhibitors of human Mdm2-MdmX association, primary screen, cell-based, luminescence, split luciferase, SaOS-2, uHTS; SaOS-2 split-luciferase Mdm2/MdmX complementation; inhibition, % at 8 µM; Protein Mdm4 (Homo sapiens) + E3 ubiquitin-protein ligase Mdm2 (Homo sapiens), …; hit rate 3% among 330,000;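 active = inhibition of at least 50% at 8 µM in the primary screen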
# Target sequence (O15151 whole entry, looked up): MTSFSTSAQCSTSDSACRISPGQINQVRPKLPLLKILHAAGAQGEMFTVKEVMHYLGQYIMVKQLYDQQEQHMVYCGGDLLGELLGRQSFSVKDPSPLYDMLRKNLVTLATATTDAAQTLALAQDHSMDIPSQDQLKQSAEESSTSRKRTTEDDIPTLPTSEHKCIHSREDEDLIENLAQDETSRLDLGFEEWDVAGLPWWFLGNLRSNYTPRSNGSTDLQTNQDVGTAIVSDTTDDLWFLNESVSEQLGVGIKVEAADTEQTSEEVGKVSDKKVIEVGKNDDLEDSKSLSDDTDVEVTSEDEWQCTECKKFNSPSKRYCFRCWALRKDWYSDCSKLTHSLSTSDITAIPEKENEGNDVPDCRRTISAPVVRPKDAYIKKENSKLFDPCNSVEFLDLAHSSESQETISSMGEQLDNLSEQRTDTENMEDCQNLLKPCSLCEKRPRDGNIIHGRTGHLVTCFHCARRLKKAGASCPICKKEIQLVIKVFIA
# Target sequence (Q00987 whole entry, looked up): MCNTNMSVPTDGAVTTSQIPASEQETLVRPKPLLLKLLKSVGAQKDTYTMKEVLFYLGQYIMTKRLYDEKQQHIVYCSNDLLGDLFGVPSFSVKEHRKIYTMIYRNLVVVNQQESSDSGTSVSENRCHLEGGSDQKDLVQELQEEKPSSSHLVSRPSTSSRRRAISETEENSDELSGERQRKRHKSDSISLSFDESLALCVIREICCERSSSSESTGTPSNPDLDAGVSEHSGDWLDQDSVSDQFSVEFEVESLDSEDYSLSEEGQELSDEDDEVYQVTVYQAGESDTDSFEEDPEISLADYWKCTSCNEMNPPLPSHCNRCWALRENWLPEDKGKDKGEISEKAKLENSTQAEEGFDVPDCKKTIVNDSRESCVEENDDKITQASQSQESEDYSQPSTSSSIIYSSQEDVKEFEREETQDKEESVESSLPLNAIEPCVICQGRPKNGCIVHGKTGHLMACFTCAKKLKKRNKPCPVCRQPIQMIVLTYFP
# TIM10 inh – growth inhibitors of isogenic TIM10 control yeast, primary screen, counter-screen for tim10-1 yeast inhibitor project, luminescence, uHTS; hit rate 1.4% among 330,000; S. cerevisiae TIM10 strain growth, BacTiter-Glo luminescence, 24 h; inhibition, % at 10 µM;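 active = inhibition of 40% or more at the single tested concentration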;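 also: wild-type TIM10 isogenic control strain grown at permissive 25 °C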
# tim23-1 inh – growth inhibitors of tim23-1 mutant yeast, primary screen, luminescence, uHTS. S. cerevisiae tim23-1 growth, BacTiter-Glo luminescence, 24 h. inhibition, % at 20 µM. hit rate 1.3% among 330,000;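 active = growth inhibition of the mutant yeast at or above 50%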;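 also: temperature-sensitive mutant grown at 25 °C; plate controls were DMSO-treated mutant yeast for no effect and medium wells lacking yeast for full effect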
# MPTP block – mitochondrial permeability transition pore inhibitors, primary screen, biochemical, isolated mouse mitochondria, absorbance. Ca2+ swelling absorbance, 30 min. inhibition, % at 10 µM. hit rate 1.4% among 360,000. AID 602449, 2012;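 active = inhibition of 50% or more, scaled per plate between neutral and stimulator controls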;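 also: 0% = DMSO wells given calcium and 100% = 1 mM EGTA wells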
# tim23-1 conf – tim23-1 mutant yeast growth inhibitors, confirmation, luminescence, single concentration; shares compounds with tim23-1 inh; S. cerevisiae tim23-1 growth, BacTiter-Glo luminescence, 24 h; inhibition, % at 20 µM; hit rate 83% among 4,400;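 active = inhibition above about 39% in either of two replicate wells at 20 µM, limit read from the data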;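 also: temperature-sensitive tim23-1 mutant grown at 25 °C; 0% = DMSO wells with yeast and 100% = medium wells without yeast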
# * = called active by the depositor; . = no result given. In the library only some 6.3% were active in any assay of this set; here they are far more common.
SMILES,tim10-1 inh,Mdm2-MdmX inh,TIM10 inh,tim23-1 inh,MPTP block,tim23-1 conf
Cc1ccc(NC(=O)Cn2c(=O)ccn(Cc3ccccc3)c2=O)cc1S(=O)(=O)N1CCOCC1,.,.,.,.,0.3,.
CCOC(=O)CSc1nnc(-c2cccnc2)o1,-1.2,22.4,-4.5,-8.0,0.9,.
Cc1cccc(CN2CCN([C@@H]3CS(=O)(=O)N[C@H]3COCc3ccccc3)CC2)c1,.,.,.,.,-0.8,.
Cc1noc(C)c1NC(=O)N(C)C[C@@H]1Oc2cc(Br)ccc2S(=O)(=O)N([C@H](C)CO)C[C@@H]1C,.,.,.,.,-1.1,.
CC1=CC(C)(C)N(C(=O)c2ccc(F)cc2)c2cc3c(cc21)OCO3,34.6,26.4,39.0,53.9*,1.5,44.5*
Cc1ccccc1OCc1nc2ccccc2c(=O)n1NC(=O)c1ccco1,20.0,37.0,10.2,53.4*,-1.6,38.0
COc1ccc(S(=O)(=O)NCc2ccccn2)cc1NC(=O)c1ccc(Cl)cc1,22.0,40.4,8.7,25.5,0.3,.
O=C(/C=C/c1ccc(Cl)cc1)Nc1ccc(N2CCCCC2)cc1,0.4,-10.4,9.7,-1.0,0.7,.
C[C@H]1[C@@H](c2ccccc2)Oc2ccc(Cl)cc2S(=O)(=O)N1Cc1ccc(F)cc1F,.,.,.,.,-2.3,.
CC12CN3CC(C)(CN(C1)C3c1ccc(Br)cc1O)C2 (centres undefined),31.6,17.8,12.3,51.4*,-1.4,44.8*
COc1ccccc1C(=O)Nc1cccc(S(=O)(=O)N2CCCC2)c1,6.2,29.7,2.0,97.8*,0.2,28.7
O=C(Nc1ccn(Cc2ccc(Cl)cc2)n1)c1ccc2c(c1)OCO2,8.1,-0.7,34.5,58.9*,-4.5,62.7*
C=CCN1c2ccccc2C(=O)C(C)S1(=O)=O (centres undefined),-5.5,-3.0,1.3,25.9,-1.8,.
COc1cc(SC)ccc1C(=O)Nc1ccc2c(c1)OCCO2,27.1,-86.4,-3.2,50.6*,-0.3,44.6*
O=C1NC(=Nc2ccccc2Cl)S/C1=C\c1cccc([N+](=O)[O-])c1,16.5,19.5,35.6,55.4*,19.1,63.0*
Nc1nc(-c2ccc(Oc3ccccc3)cc2)cs1,11.2,-52.7,6.9,57.1*,-1.9,48.2*
COc1ccccc1NC(=O)Nc1nnc([C@H]2C[C@H](O)[C@@H](CO)O2)s1,.,.,.,.,-1.3,.
COc1ccc(NC(=S)NCCSc2ccc(Cl)cc2)c(OC)c1,34.3,23.6,31.7,50.1*,1.3,42.0*
O=C(NCCO)c1cccc2c1C(=O)c1ccccc1-2,2.1,14.7,-0.8,5.1,1.3,.
CCOc1ccccc1CNC(=O)C1CCN(S(=O)(=O)N2CCC(C)CC2)CC1,.,.,.,.,-1.1,.
O=C(NC(=S)Nc1ccccn1)c1ccccc1,28.0,-87.6,14.9,50.2*,0.7,27.9
Cc1ccc(NCC(=O)N/N=C\c2ccc([N+](=O)[O-])o2)cc1,34.1,4.7,27.7,54.7*,1.1,41.0*
COc1ccc(-c2noc(N3CCC(C(=O)Nc4ccc(F)cc4)CC3)n2)cc1,13.9,-13.8,-3.5,3.8,-1.0,.
O=C(CSCc1ccc(F)cc1)Nc1nc2c(s1)CCCC2,30.5,4.7,10.6,56.3*,-2.2,41.4*
Cn1ccnc1SCC(=O)n1c2c(c3ccccc31)CCCC2,29.1,1.5,38.6,50.8*,0.1,41.5*
SMILES,tim10-1 inh,Mdm2-MdmX inh,TIM10 inh,tim23-1 inh,MPTP block,tim23-1 conf
O=C(NCc1cccc(C(F)(F)F)c1)C1C(=O)Nc2ccccc2C(=O)N1Cc1ccccc1 (centres undefined),.,.,.,.,-0.6,.
CCCCn1c(N)c(N(CCC(C)C)C(=O)c2ccc3ccccc3c2)c(=O)[nH]c1=O,5.6,10.2,1.9,-2.9,0.5,.
COc1ccc2c(c1)NC(c1ccc(N(C)C)cc1)c1cccn1-2 (centres undefined),39.0,25.9,35.5,56.4*,2.2,60.7*
Cc1cccc(NC(=S)/N=C(\N)Nc2nc(C)c3cc(C)ccc3n2)c1,38.6,26.7,25.0,14.6,3.7,.
O=C(c1cc(-c2ccccc2)nc2ccccc12)N1CCCC1,-0.4,-24.4,8.6,22.6,0.7,.
Cc1ccc(/C=N/NC(=O)c2cc3c(ccc4ccccc43)o2)o1,-33.3,11.9,14.0,56.5*,-0.6,46.1*
COc1ccc(N=Cc2c(O)ccc3ccccc23)cc1,35.0,12.2,18.7,56.8*,1.7,57.4*
O=C(Oc1ccc(=O)n(-c2ccccc2)n1)c1ccc(Cl)cc1,22.7,7.3,23.8,60.4*,-3.1,43.1*
Oc1ccc(Cl)cc1CNCc1ccc(Cl)cc1,17.4,24.6,10.3,60.2*,0.2,38.1*
Oc1ccc(Br)cc1C=Nc1ccc2c3c(cccc13)CC2,21.3,29.3,21.1,63.5*,1.6,60.4*
COc1ccc(/C=N/Nc2cc(N3CCOCC3)ncn2)c(OC)c1,-4.4,27.7,-2.7,-3.6,1.0,.
Cc1ccc(C(=O)N2CCC3(CC2)Oc2ccc(Cl)cc2C(=O)C32CC(c3cccnc3)=NO2)s1 (centres undefined),18.9,14.6,5.9,16.4,0.0,.
O=C(O)c1ccc(N=Cc2c(O)ccc3ccccc23)cc1,8.1,4.7,11.6,58.4*,-0.4,56.2*
Cc1ccc(S(=O)(=O)NCC(=O)OCCOc2cccc(Cl)c2)cc1,36.6,7.0,15.3,51.0*,0.1,43.9*
CCOc1ccccc1NC(=O)c1ccccc1NC(=O)c1ccco1,19.2,13.1,9.6,11.8,2.5,.
Cc1ccccc1-c1nn2c(-c3ccccc3)nnc2s1,38.5,23.6,17.7,53.3*,1.1,51.2*
CCCCOC(=O)c1ccc(NC(C)=O)cc1,0.9,26.1,3.1,0.8,1.1,.
CCCC(=O)n1nc(-c2ccco2)nc1SCc1ccccc1,34.8,14.9,36.2,54.3*,0.0,51.8*
COc1ccc(CN(CC(O)COCc2ccccc2)S(=O)(=O)c2ccccc2Br)cc1OC (centres undefined),25.1,29.2,3.7,50.0*,0.7,36.0*
CCc1nc2ccc(C(=O)NC3CCN(Cc4ccccc4)CC3)cn2c1N(C)Cc1ccc(N(C)C)cc1,.,.,.,.,1.0,.
O=C(OCc1ccc(F)cc1)c1cc(=O)c2ccccc2o1,6.3,-4.1,11.6,93.9*,0.6,26.1
COc1ccc(OC)c(N(CCN2C(=O)c3ccccc3C2=O)C(=O)CCl)c1,.,.,.,.,0.0,.
O=C(Nc1nnc([C@@H]2C[C@H](O)[C@@H](CO)O2)s1)Nc1ccccc1Oc1ccccc1,.,.,.,.,0.1,.
CCOc1ccc(NC(=O)CN(C)C(=O)C(C)Oc2ccc(Cl)cc2)cc1OCC (centres undefined),.,.,.,.,-1.4,.
